Structures are written as SMILES. Compounds without any hit were thinned out: in the full panel of roughly 79,000, 15% have a hit. A number with no mark means an inactive call. Active and inactive are the calls of the source. No stated cut-off is given here; in the data, active means growth inhibition above about 70%; inactive means the rest.

The results in this text go back to PubChem BioAssay (NCI).

Experiment [1] can be described thus: NCI Yeast Anticancer Drug Screen. Data for the rad50 strain (AID 155).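 Further: 0% = growth of vehicle-only cultures of the same strain.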 The note with it: S. cerevisiae rad50 strain growth inhibition, stronger effect = higher value. The method in brief: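 Compounds were tested on a yeast strain with an engineered DNA damage repair alteration; the reported value is growth inhibition normalised to vehicle treatment.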
The nature of experiment [2]: NCI Yeast Anticancer Drug Screen. Data for the mec2-1 strain (AID 157). The note with it: S. cerevisiae mec2-1 strain, stronger effect = higher value. The method in brief:
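Cells of the genetically defined mec2-1 yeast strain are incubated with test compound. Inhibition of growth is calculated against vehicle-treated controls.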

A short description of experiment [3]: NCI Yeast Anticancer Drug Screen. Data for the sgs1 mgt1 strain (AID 161).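 Further: 0% = growth of cultures given vehicle only.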 The settings on record: S. cerevisiae sgs1 mgt1 strain, stronger effect = higher value. The method in brief:
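Genetically altered yeast, compound exposure, growth inhibition relative to vehicle.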

Experiment [4] can be described thus: NCI Yeast Anticancer Drug Screen. Data for the cln2 rad14 strain (AID 165).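 Further: 0% = growth equal to vehicle treated cultures.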 The note with it: S. cerevisiae cln2 rad14 strain, stronger effect = higher value. In outline:
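The screen exposed genetically defined yeast (cln2 rad14) to test compounds and scored growth inhibition relative to vehicle-treated controls.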

Experiment [5] can be described thus: NCI Yeast Anticancer Drug Screen. Data for the bub3 strain (AID 167). The settings on record: S. cerevisiae bub3 mutant strain, stronger effect = higher value. In outline:
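Growth of a checkpoint-deficient yeast mutant is measured after compound exposure. Values represent inhibition relative to vehicle.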

The nature of experiment [6]: NCI Yeast Anticancer Drug Screen. Data for the mlh1 rad18 strain (AID 175). The settings on record: S. cerevisiae mlh1 rad18 strain growth inhibition, stronger effect = higher value. The method in brief:
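Compound-treated yeast growth, normalised to vehicle controls. Strain bears defined DNA repair mutations.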

The mark [7] stands for this setting: at 5.0 µM (retest, dose inferred, filed as 0.5).
Where [8] appears, read: at 50.0 µM (retest, dose inferred, filed as 5.0).

Take `CC(C)(C)c1ccc(-c2nnc(SCc3ccc(Cl)cc3)n2-c2cccc(C(F)(F)F)c2)cc1`: the growth inhibition in experiment [1] (setting [7]) was -14%; in experiment [1] (setting [8]), -34%; in experiment [1] (at 50.0 µM), 52.6%; in experiment [2] (setting [7]), -20%; in experiment [2] (setting [8]), -26%; in experiment [2] (at 50.0 µM) it was 5.9%. Also, the growth inhibition in experiment [3] (setting [7]) was -13%; in experiment [3] (setting [8]) it was -30%; in experiment [3] (at 50.0 µM), -3.2%; in experiment [4] (setting [7]), 9%; in experiment [4] (setting [8]), -14%; in experiment [4] (at 50.0 µM), -20.9%. Moreover, the growth inhibition in experiment [5] (setting [7]) was 7%; in experiment [5] (setting [8]), -9%; in experiment [5] (at 50.0 µM), 14.4%; in experiment [6] (setting [7]), -28%; in experiment [6] (setting [8]), -29%; in experiment [6] (at 50.0 µM), -19.6%.

Consider `C=C1C[C@H](O)[C@H]2C(C[Se]c3ccccc3)C(=O)O[C@@H]2[C@H]2[C@H](C)C(O)C[C@@H]12` (some centres not stated), for which the growth inhibition was 2% in experiment [1] (setting [7]); 35% in experiment [1] (setting [8]); 43.6% in experiment [1] (at 50.0 µM); 2% in experiment [2] (setting [7]); -7% in experiment [2] (setting [8]); 20.6% in experiment [2] (at 50.0 µM). In addition, the growth inhibition was 9% in experiment [3] (setting [7]); 61% in experiment [3] (setting [8]); 17.2% in experiment [3] (at 50.0 µM); -2% in experiment [4] (setting [7]); 8% in experiment [4] (setting [8]); -32.1% in experiment [4] (at 50.0 µM). Also, the growth inhibition in experiment [5] (setting [7]) is -5%; in experiment [5] (setting [8]), 21%; in experiment [5] (at 50.0 µM) it was 21.8%; in experiment [6] (setting [7]), 0%; in experiment [6] (setting [8]) it was 32%; in experiment [6] (at 50.0 µM), 86.5% (active).

For `c1cc[c]([Sn]([S]c2ccccn2)([c]2ccccc2)[c]2ccccc2)cc1`, the growth inhibition in experiment [1] (setting [7]) is 100% (active); in experiment [1] (setting [8]) it was 99% (active); in experiment [1] (at 50.0 µM) it was 99.5% (active); in experiment [2] (setting [7]) it was 100% (active); in experiment [2] (setting [8]) it was 99% (active); in experiment [2] (at 50.0 µM) it was 99.5% (active). In addition, the growth inhibition was 99% (active) in experiment [3] (setting [7]); 99% (active) in experiment [3] (setting [8]); 99.1% (active) in experiment [3] (at 50.0 µM); 99% (active) in experiment [4] (setting [7]); 99% (active) in experiment [4] (setting [8]); 97% (active) in experiment [4] (at 50.0 µM). For the same compound, the growth inhibition in experiment [5] (setting [7]) is 96% (active); in experiment [5] (setting [8]) it was 99% (active); in experiment [5] (at 50.0 µM), 99.2% (active); in experiment [6] (setting [7]), 99% (active); in experiment [6] (setting [8]), 99% (active); in experiment [6] (at 50.0 µM), 99.2% (active).

Turning to `Cc1cc2nc(CC(=O)c3ccc4ccccc4c3)c(=O)[nH]c2cc1C`, the growth inhibition is -43% in experiment [1] (setting [7]); -24% in experiment [1] (setting [8]); 94.7% (active) in experiment [1] (at 50.0 µM); -3% in experiment [2] (setting [7]); 9% in experiment [2] (setting [8]); 81.4% (active) in experiment [2] (at 50.0 µM). In addition, the growth inhibition is -5% in experiment [3] (setting [7]); -21% in experiment [3] (setting [8]); 88.3% (active) in experiment [3] (at 50.0 µM); -17% in experiment [4] (setting [7]); -33% in experiment [4] (setting [8]); 80.9% (active) in experiment [4] (at 50.0 µM). The growth inhibition is 13% in experiment [5] (setting [7]); -19% in experiment [5] (setting [8]); 89% (active) in experiment [5] (at 50.0 µM); -16% in experiment [6] (setting [7]); -28% in experiment [6] (setting [8]); 96.7% (active) in experiment [6] (at 50.0 µM).

Regarding `C(/C=C/CC=Nc1ccccc1)=Nc1ccccc1`, the growth inhibition was 3% in experiment [1] (setting [7]); 4% in experiment [1] (setting [8]); 4.4% in experiment [1] (at 50.0 µM); 2% in experiment [2] (setting [7]); 3% in experiment [2] (setting [8]); 30.6% in experiment [2] (at 50.0 µM). In addition, the growth inhibition was 0% in experiment [3] (setting [7]); 6% in experiment [3] (setting [8]); 12.1% in experiment [3] (at 50.0 µM); -4% in experiment [4] (setting [7]); -4% in experiment [4] (setting [8]); 42.2% in experiment [4] (at 50.0 µM). Moreover, the growth inhibition in experiment [5] (setting [7]) is -4%; in experiment [5] (setting [8]) it was -3%; in experiment [5] (at 50.0 µM), -7.75%; in experiment [6] (setting [7]), 7%; in experiment [6] (setting [8]), 3%; in experiment [6] (at 50.0 µM), -29.7%.

As for `CCOC(C)(OCC)C(N)c1ccccc1` (configuration not stated), the growth inhibition in experiment [1] (setting [7]) was -15%; in experiment [1] (setting [8]), -12%; in experiment [1] (at 50.0 µM), 14.3%; in experiment [2] (setting [7]) it was 10%; in experiment [2] (setting [8]), -17%; in experiment [2] (at 50.0 µM), 19.4%. The growth inhibition in experiment [3] (setting [7]) is 6%; in experiment [3] (setting [8]) it was 9%; in experiment [3] (at 50.0 µM), -0.2%; in experiment [4] (setting [7]), -1%; in experiment [4] (setting [8]) it was 5%; in experiment [4] (at 50.0 µM), -5.65%. Moreover, the growth inhibition in experiment [5] (setting [7]) is 6%; in experiment [5] (setting [8]) it was 9%; in experiment [5] (at 50.0 µM), -6.9%; in experiment [6] (setting [7]), 2%; in experiment [6] (setting [8]), 9%; in experiment [6] (at 50.0 µM) it was 1.05%.

As to `Cc1noc(NS(=O)(=O)c2ccc(NC(=S)/N=C/c3c(O)[nH]c(=O)[nH]c3=O)cc2)c1C`, the growth inhibition in experiment [1] (setting [7]) was -1%; in experiment [1] (setting [8]), -5%; in experiment [1] (at 50.0 µM), 16.1%; in experiment [2] (setting [7]), -18%; in experiment [2] (setting [8]), -11%; in experiment [2] (at 50.0 µM) it was 9.75%. The growth inhibition in experiment [3] (setting [7]) is -8%; in experiment [3] (setting [8]), -5%; in experiment [3] (at 50.0 µM), 16.5%; in experiment [4] (setting [7]), -24%; in experiment [4] (setting [8]), -19%; in experiment [4] (at 50.0 µM) it was 44.8%. The growth inhibition is 4% in experiment [5] (setting [7]); 10% in experiment [5] (setting [8]); 6.05% in experiment [5] (at 50.0 µM); 7% in experiment [6] (setting [7]); -2% in experiment [6] (setting [8]); 15.8% in experiment [6] (at 50.0 µM).

Regarding `COC(=O)CCCCC(=O)N(C(C)C)C(C)C`, the growth inhibition was 4% in experiment [1] (setting [7]); -10% in experiment [1] (setting [8]); -8.6% in experiment [1] (at 50.0 µM); -5% in experiment [2] (setting [7]); -1% in experiment [2] (setting [8]); -14.4% in experiment [2] (at 50.0 µM). Further, the growth inhibition in experiment [3] (setting [7]) was -11%; in experiment [3] (setting [8]) it was -11%; in experiment [3] (at 50.0 µM), -19.8%; in experiment [4] (setting [7]), -2%; in experiment [4] (setting [8]), 11%; in experiment [4] (at 50.0 µM), 76.3% (active). In addition, the growth inhibition in experiment [5] (setting [7]) is 2%; in experiment [5] (setting [8]), 4%; in experiment [5] (at 50.0 µM), -3.5%; in experiment [6] (setting [7]) it was 5%; in experiment [6] (setting [8]), -5%; in experiment [6] (at 50.0 µM), 19.1%.

With `COc1ccc(NC(=O)CSC(N)=O)cc1`, the growth inhibition in experiment [1] (setting [7]) was 5%; in experiment [1] (setting [8]), 12%; in experiment [1] (at 50.0 µM), 49.1%; in experiment [2] (setting [7]), -1%; in experiment [2] (setting [8]) it was 20%; in experiment [2] (at 50.0 µM), 23.2%. Also, the growth inhibition is 3% in experiment [3] (setting [7]); 18% in experiment [3] (setting [8]); 64.1% in experiment [3] (at 50.0 µM); 0% in experiment [4] (setting [7]); -5% in experiment [4] (setting [8]); 21.9% in experiment [4] (at 50.0 µM). The growth inhibition was 3% in experiment [5] (setting [7]); 25% in experiment [5] (setting [8]); 53% in experiment [5] (at 50.0 µM); 3% in experiment [6] (setting [7]); 12% in experiment [6] (setting [8]); 51.6% in experiment [6] (at 50.0 µM).
